PubChem BioAssay (NCATS)
Results filed as inconclusive are left out. A number with no mark means an inactive call. Activity calls are given as the source filed them. Calls follow the shape of the dose curve; as a rule, active = well fitted inhibition curve with a large enough effect in the repeat runs; inconclusive = weak or mixed curves; inactive = no such curve, though single readings can be large or run the other way.

Each compound was assayed against Cytochrome P450 2C9 (Homo sapiens) (UniProt P11712) (assay: Cytochrome P450 family 2 subfamily C member 9 (CYP2C9) small molecule antagonists: luciferase biochemical (cell-free) qHTS assay (AID 1645842; also: nearly all actives have a fitted effect of over 55% in size)). Conditions: P450-Glo CYP2C9 enzyme assay, luciferin luminescence; series mostly up to 57.4 µM; activity change, negative = inhibition: at the top concentration.
Chain of Cytochrome P450 2C9 (Homo sapiens) (P11712 whole entry, looked up): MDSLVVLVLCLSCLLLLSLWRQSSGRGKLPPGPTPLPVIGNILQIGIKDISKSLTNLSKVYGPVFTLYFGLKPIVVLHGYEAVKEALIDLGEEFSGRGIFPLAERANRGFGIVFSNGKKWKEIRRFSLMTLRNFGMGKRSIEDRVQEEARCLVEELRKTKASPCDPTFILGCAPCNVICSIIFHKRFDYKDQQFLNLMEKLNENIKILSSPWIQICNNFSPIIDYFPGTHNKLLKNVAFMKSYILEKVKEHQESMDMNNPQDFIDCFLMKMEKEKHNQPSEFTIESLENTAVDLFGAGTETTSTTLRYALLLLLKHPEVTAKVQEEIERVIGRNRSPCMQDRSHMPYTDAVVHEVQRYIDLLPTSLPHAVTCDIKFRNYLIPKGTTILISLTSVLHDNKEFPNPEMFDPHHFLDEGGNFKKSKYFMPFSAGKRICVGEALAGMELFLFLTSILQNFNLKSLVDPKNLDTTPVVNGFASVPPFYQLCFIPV
Summary of the method: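 P450-Glo CYP2C9 system: proluciferin substrate with enzyme in mix containing 0.4% BSA, 10 min at room temperature, then NADPH regeneration solution added and incubated 1 h at 37C. Detection reagent stopped reaction; luminescence read after 20 min as RLU.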
% is scaled to controls: 0 for no effect and ±100 for the full control effect; potency is read from the fitted curve at half-maximal effect.

| SMILES | activity change, negative = inhibition [%] | Potency |
| --- | --- | --- |
| C[N+]1(C)CCCC(OC(=O)C(O)(c2ccccc2)c2ccccc2)C1 (stereo unspecified) | 2.4 | – |
| CCCCCC(N)=O | 11.2 | – |
| Cc1ncc(CO)c(CN)c1O | 11.4 | – |
| NC(=O)NC1NC(=O)NC1=O (stereo unspecified) | 2.64 | – |
| CCN[C@H]1CN(CCCOC)S(=O)(=O)c2sc(S(N)(=O)=O)cc21 | -1.19 | – |
| CC[C@]12CCCN3CCc4c(n(c5ccccc45)[C@@](O)(C(=O)OC)C1)[C@@H]32 | -1.48 | – |
| O=S1(=O)OC(c2ccc(O)cc2)(c2ccc(O)cc2)c2ccccc21 | – | 1.95 µM (active) |
| C[N+](C)(C)CC(O)CC(=O)[O-] (stereo unspecified) | 2.35 | – |
| COc1ccc2cc(CCC(C)=O)ccc2c1 | -25.4 | – |
| CCOC(N)=O | 24.5 | – |
| COc1cc(O)cc(O)c1 | 22.8 | – |
| CC(=O)[C@@]1(O)CC[C@H]2[C@@H]3C[C@H](C)C4=CC(=O)C=C[C@]4(C)[C@@]3(F)[C@@H](O)C[C@@]21C | – | 4.36 µM (active) |
| Cc1ccsc1C(=CCCN1CCC[C@@H](C(=O)O)C1)c1sccc1C | 2.85 | – |
| O=C(O)CCCc1ccccc1 | 4.01 | – |
| CC1CCc2cc(F)cc3c(=O)c(C(=O)O)cn1c23 (stereo unspecified) | 3.66 | – |
| O=C(O)c1ccccc1OP(=O)(O)O | 8.31 | – |
| CC1(C)[C@@H](OC(=O)CCC(=O)O)CC[C@]2(C)[C@H]3C(=O)C=C4[C@@H]5C[C@@](C)(C(=O)O)CC[C@]5(C)CC[C@@]4(C)[C@]3(C)CC[C@@H]12 | 14.2 | – |
| COC(=O)N/N=C/c1c[n+]([O-])c2ccccc2[n+]1[O-] | 2.4 | – |

| SMILES | activity change, negative = inhibition [%] | Potency |
| --- | --- | --- |
| Cc1cc(O)cc(C)c1Cl | 58.7 | – |
| CC(=O)Oc1cccc(C)c1 | 1.11 | – |
| O=c1[nH]c(=O)n([C@H]2C[C@H](O)[C@@H](CO)O2)cc1I | 6.16 | – |
| O=C1c2ccccc2S(=O)(=O)N1CCCCN1CCN(c2ncccn2)CC1 | – | 11 µM (active) |
| CC(O)CCCCn1c(=O)c2c(ncn2C)n(C)c1=O (stereo unspecified) | 3.11 | – |
| O=C(O)c1ccccc1C(=O)Nc1ccc(S(=O)(=O)Nc2nccs2)cc1 | 28.3 | – |
| CN(C(=O)c1c(O)c2ccccc2n(C)c1=O)c1ccccc1 | -2.19 | – |
| CC[N+](C)(CC)CCOC(=O)C1c2ccccc2Oc2ccccc21 | 7.78 | – |
| O=C(OOC(=O)c1ccccc1)c1ccccc1 | 7.6 | – |
| Cc1cc(NC(=O)C2=C(O)c3ccccc3S(=O)(=O)N2C)no1 | -22.9 | – |
| Nc1ncnc(Nc2ccccc2)n1 | – | inactive |
| C/C=C/C(=O)N(CC)c1ccccc1C | 0.925 | – |
| O=C(O)CCCCC1CCSS1 (stereo unspecified) | -0.666 | – |
| CC1(C)S[C@@H]2[C@H](N=CN3CCCCCC3)C(=O)N2[C@H]1C(=O)O | 15.2 | – |
| O=C(O)c1ccc(OCCCOc2ccc(C(=O)O)cc2)cc1 | 1.6 | – |
| COc1ccc(C(=O)N2CCN(CC(=O)N3CCOCC3)CC2)cc1 | 0.536 | – |
| CN1CCCN=C1COC(=O)C(O)(c1ccccc1)C1CCCCC1 (stereo unspecified) | -7.06 | – |
| CCOC(=O)OC(C)OC(=O)[C@@H]1N2C(=O)[C@@H](NC(=O)[C@H](N)c3ccccc3)[C@H]2SC1(C)C (stereo partly specified) | -2.05 | – |
